TRHR agonist: TRH receptor (human) agonism. TRHR cells, calcium flux fluo-8, FDSS agonist mode. 360,000 tested, 0.18% active. AID 493084. P34981. activation, % at 2 µM; also: 0% is about no effect
Target sequence (P34981 whole entry, looked up): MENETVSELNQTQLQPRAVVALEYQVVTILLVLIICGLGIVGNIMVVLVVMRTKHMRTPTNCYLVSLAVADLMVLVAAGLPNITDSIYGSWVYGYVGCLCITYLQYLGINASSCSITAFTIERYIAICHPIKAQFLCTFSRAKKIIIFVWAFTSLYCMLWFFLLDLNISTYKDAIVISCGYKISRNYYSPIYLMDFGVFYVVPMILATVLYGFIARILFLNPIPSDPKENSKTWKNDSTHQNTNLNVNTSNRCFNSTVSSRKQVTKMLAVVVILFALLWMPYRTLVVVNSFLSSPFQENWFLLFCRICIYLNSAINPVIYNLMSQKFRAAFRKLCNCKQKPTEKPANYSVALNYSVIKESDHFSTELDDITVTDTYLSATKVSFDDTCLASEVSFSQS
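TRHR-expressing cells, plated overnight in medium with 10% serum, were loaded with fluo-8 calcium dye at room temperature. After a 10 s baseline, library compound was pin-added and calcium release was recorded kinetically (ex 480/em 530) as agonist response.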
D1 ag: human D1 receptor agonism; P21728; HEK293 T-REx D1 cells, calcium flux, agonist mode; activation, % at 2 µM; 360,000 tested, 1% active; AID 504660; also: 0% is about no effect
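Inducible HEK293 T-REx D1 cells, force-coupled to calcium signalling, were plated at 4000 cells/well with tetracycline and held overnight at 30 C. After no-wash calcium dye loading, compound-evoked calcium rise over 180 s flagged agonists.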
D1 potentiator: human D1 dopamine receptor positive modulation; HEK293 TREx D1 cells, calcium flux, dopamine EC20 potentiation; potentiation, % at 10 µM; 360,000 tested, 0.036% active; AID 504651; in the data active = potentiation above about 30%; also: 0% is about no effect
TRHR enhancer: allosterically enhances the human TRH receptor; P34981; TRHR cells, fluo-8 calcium fluorescence, EC20 TRH enhancement; enhancement, % at 2 µM; 360,000 tested, 0.66% active; AID 493056; in the data active = enhancement above about 30%; also: 0% is about no effect
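Enhancer read-out: after compound pinning and an initial kinetic agonist-mode read, an EC20 of TRH (10 nM final) was injected and fluo-8 calcium signal (Ex 480/Em 530) followed at 1 s/cycle for 100 cycles in TRHR-expressing cells.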
D1 antagonist: antagonists of human D1 dopamine receptor; HEK293 TREx D1 cells, calcium flux, dopamine EC80; stronger effect = lower value; activity change, negative = inhibition, % at 10 µM; 360,000 tested, 3.2% active; AID 504652; in the data active = activity change below about -30%; also: % is scaled to controls: 0 for no effect and ±100 for the full control effect
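After overnight tetracycline induction at 30 C, force-coupled D1 HEK293 cells took up a no-wash calcium dye at room temperature. Compounds were added and monitored 180 s, and the response to EC80 dopamine was then recorded.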
Active calls of the source: *; . = not tested or not shown. Most compounds without a hit are left out; they make up all but 4.7% or so of the library. Rule as the data show it, unless noted: active = activation above about 30%; inactive = the rest.

SMILES	TRHR agonist	D1 ag	D1 potentiator	TRHR enhancer	D1 antagonist
COc1cc(/C=C2\C(=N)N3N=C(S(C)(=O)=O)SC3=NC2=O)ccc1OC(=O)c1cccs1	-1	0	-12	9	4
CCCNC(=O)N1CCCN(S(=O)(=O)c2ccc3c(ccn3CC)c2)CC1	0	1	-1	0	3
CCc1nn(C(CC)C(=O)NCc2ccc(OC)c(OC)c2)c(=O)c2cc3oc(C)cc3n12 (stereo not drawn)	-2	1	4	41*	41
Cc1cc(C)c(Cn2c3ccccc3c3cnn(CC(=O)NCCCc4ccccc4)c(=O)c32)c(C)c1	2	3	-4	2	-25
CCc1cccc(NC(=O)CCS(=O)(=O)c2cc3c4c(c2)CCN4C(=O)CC3)c1	0	0	0	19	12
CC(=O)c1c(C)[nH]c(C(=O)COC(=O)c2cccnc2Cl)c1C	1	11	-1	3	-33*
Cc1ccc(CCNC(=O)CCn2nc(-c3ccc(Cl)cc3)ccc2=O)cc1	-1	-1	0	3	-17
CCCCN(C)S(=O)(=O)c1cc(-c2cc(C)no2)ccc1C	-1	8	-4	1	-22
Cc1ccc(S(=O)(=O)N(C)C)cc1NC(=O)COC(=O)CC1CCCC1	0	2	2	13	4
CC(C)N1CCN(Cc2cccn2-c2nccs2)CC1CCO (stereo not drawn)	2	14	1	36*	6
CN(C)S(=O)(=O)N1C(=O)c2ccccc2C1=O	-1	4	1	5	10
Cc1ccc(CNC(=O)c2c3c(nc4ccccc24)C(=O)N(C2CCCCC2)C3)cc1	0	1	-2	-1	7
CCC1=NN(C(=O)Cc2ccc([N+](=O)[O-])cc2)C(O)(C(F)(F)F)C1 (stereo not drawn)	-2	33*	-3	-1	-12
O=C(NCC1CCCCC1)c1ccccc1[N+](=O)[O-]	1	2	-4	-3	0
CCOc1ccc(CCNC(=O)c2cn(-c3cccc(OC)c3)c(=O)c3ccccc23)cc1	0	1	-3	10	-42*
COc1ccc([N+](=O)[O-])cc1COc1ccc2c(-c3ccccc3)cc(=O)oc2c1	1	5	-14	-4	-33*
Cc1ccc(NC(=O)CCN2C(=O)NC3(CCCC3)C2=O)cc1S(=O)(=O)N1CCOCC1	0	8	-6	12	-92*
Clc1ccc(Cn2nnc(-c3ccc(CN4CCOCC4)cc3)n2)cc1	-1	9	-4	-5	4
Cc1ccc(S(=O)(=O)N2CCC3(CC2)OCCO3)cc1	1	20	-3	4	-32*
COc1ccccc1-n1nnnc1SCC(=O)N(C)C1CCS(=O)(=O)C1 (stereo not drawn)	1	1	0	1	-38*
CCN(CC)S(=O)(=O)c1cccc(NC(=O)c2ccc(SC)cc2OC)c1	1	29	-9	-3	0
CCCC(=O)N(c1ccc2oc(C)c(C(C)=O)c2c1)S(=O)(=O)c1ccc(C)cc1	0	1	-5	0	3
Cc1ccc(C(OC(=O)c2ccco2)C(=O)NC(C)(C)C)cc1 (stereo not drawn)	-1	-3	-11	0	-44*
Cc1ccnc(N=Cc2nc(-c3ccccc3Br)oc2O)c1	0	-2	0	8	7
COc1ccc(NC(=O)CN2CCCN(Cc3ccc(Cl)cc3)S2(=O)=O)cc1Cl	0	2	-1	-12	-3
SMILES	TRHR agonist	D1 ag	D1 potentiator	TRHR enhancer	D1 antagonist
CC(C)Sc1ncc(Cl)c(C(=O)Nc2ccc(S(=O)(=O)N3CCCCC3C)cc2)n1 (stereo not drawn)	4	2	-2	-1	0
N#Cc1nc(-c2cccc3ccccc23)oc1NCC#CCOC(=O)c1cccs1	1	6	-2	-10	-4
Cc1ccc(NC(=O)CSc2nc3ccccc3nc2Cc2ccccc2)c(C)c1	0	4	0	0	-4
O=C(Cc1ccc(-c2ccccc2)cc1)Nc1ccccc1	1	33*	4	10	-12
CC(C)NC[C@@H](O)c1ccc(O)c(O)c1	0	0	5	10	-32*
CCCCCCCCCn1c2c(c(=N)c3c1CCC3)CCCC2	4	85*	2	-1	8
O=S(=O)(NCc1ccccc1)c1ccc(S(=O)(=O)N(Cc2ccccn2)Cc2ccco2)cc1	-1	26	-11	-2	-34*
CCc1ccc(NC(=O)CSc2nc(CSc3ccc(C)cc3)cc(=O)[nH]2)cc1	0	2	-6	-3	-4
Cc1nn(C)c(C(=O)NC(=S)Nc2ccccc2O)c1Cl	0	2	-8	0	-41*
CCOC(=O)/C(C#N)=C\c1ccc(N2CCN(C/C=C/c3ccccc3)CC2)cc1	12	109*	-9	0	-22
COc1cc2ccccc2cc1C(=O)N1CCN(c2nc3ccc(F)cc3s2)CC1	0	-2	0	-2	.
Cc1cc(OCC(=O)Nc2ccc(S(=O)(=O)N3CCN(C)CC3)cc2)cc(C)c1Cl	1	10	-6	-11	-70*
O=C(CCn1c(=O)sc2ccccc21)NCc1ccc2c(c1)OCO2	-1	-3	-4	-1	-17
Cc1onc(-c2ccccc2)c1C(=O)NNC(=S)NC(=O)c1ccc(Cl)cc1Cl	35*	308*	16	2	58
Cc1ccc(NC(=O)c2sc3nc4c(cc3c2N)CN(Cc2ccccc2)CC4)cc1	0	6	2	19	8
COc1ccc(-c2nnc(SCC(=O)Nc3cc(OC)ccc3OC)nc2-c2ccc(OC)cc2)cc1	1	2	4	2	-12
O=C(c1ccc(Cl)cc1)c1c[nH]c(C(=O)NNc2cccc(Cl)n2)c1	1	3	-2	2	-31*
COc1ccc(Br)cc1CN(C)CC(=O)Nc1cc(Cl)ccc1Cl	1	6	2	0	-31*
CCS(=O)(=O)N1CCc2cc(C(=O)Nc3ccc(OC)c(Cl)c3)ccc21	0	2	-3	-4	-28
O=C(NCc1ccc(Cl)cc1)c1ccc(CNS(=O)(=O)c2ccc(F)cc2)cc1	0	9	-5	3	-2
Cc1ccc(S(=O)(=O)Nc2c(C)n(C)n(-c3ccccc3)c2=O)cc1C(=O)NCc1ccccn1	-2	0	-5	4	-34*
COc1ccc(C(=O)Nc2cccc(OCc3cc(=O)n4c5c(sc4n3)CCCC5)c2)cc1OC	0	2	-2	3	6
N#C/C(=C/c1ccc(N2CCCCC2)o1)C(=O)Nc1ccc(Cl)cc1	165*	420*	-18	0	-3

Source: PubChem (National Center for Advancing Translational Sciences (NCATS))
